# Reference: PubChem BioAssay (Tox21)
# “And” between values parts separate entries of the source, which are not always exact repeats. Equal values may be shown once. Results filed as inconclusive are left out. Entries that show only a call come without a potency. More than one record can exist for a structure, and the calls need not agree. The source made the active and inactive calls. Unless noted, the call rests on the fitted dose curve; in most records, active means well fitted curve in the direction sought with a large enough effect in the repeat runs; inconclusive means weak or mixed curves; inactive means no such curve, though single readings can be large; an effect the other way counts as inactive or inconclusive.
# Legend:
# [1] = A CellTox Green Cytotoxicity Assay to monitor cytotoxicity in HepG2 cells - 0 hour (AID 1224882); further: nearly all actives have a fitted effect of over 35% in size
# Procedure, shortened: (§1)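 HepG2 cells were seeded together with the CellTox Green dye at 600 cells/well, left 5 h at 37 C/5% CO2, then given compounds in DMSO. Fluorescence from dye bound to dead-cell DNA was read repeatedly over 40 h of treatment at 37 C.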
# [2] = A CellTox Green Cytotoxicity Assay to monitor cytotoxicity in HEK293 cells - 8 hour (AID 1224884); further: nearly all actives have a fitted effect of over 35% in size; further: potency means the concentration at half of the fitted maximal effect
# Procedure, shortened: (§2)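 HEK293 cells premixed with CellTox Green dye were seeded at 600 cells/well and left 5 h at 37 C/5% CO2 before pin transfer of 23 nL compound in DMSO. Fluorescence from dye bound to dead-cell DNA was read during 40 h treatment.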
# [3] = qHTS RealTime-Glo MT Cell Viability Assay in HepG2 cells - 16 hour (AID 1224885); further: nearly all actives have a fitted effect of over 50% in size
# Procedure, shortened: (§3)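 HepG2 cells were seeded at 600 cells/well together with NanoLuc luciferase and a cell-permeant prosubstrate, preincubated 5 h at 37 C/5% CO2, then pin-dosed with compounds in DMSO. Nonlytic luminescence from viable cells was read at each time point.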
# [4] = qHTS RealTime-Glo MT Cell Viability Assay in HEK293 cells - 24 hour (AID 1224886); further: top concentration of the series differs between compounds; nearly all actives have a fitted effect of over 50% in size
# Procedure, shortened: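 HEK293 cells were seeded at 600 cells/well together with NanoLuc luciferase and cell-permeant prosubstrate, preincubated 5 h at 37 C/5% CO2, then given compound in DMSO by pintool. Luminescence from viable-cell prosubstrate reduction was read repeatedly over 40 h.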
# [5] = qHTS RealTime-Glo MT Cell Viability Assay in HEK293 cells - 8 hour (AID 1224887); further: top concentration of the series differs between compounds; nearly all actives have a fitted effect of over 50% in size
# Procedure, shortened: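 HEK293 cells mixed with RealTime-Glo reagents (NanoLuc plus cell-permeant prosubstrate) at 600 cells/well, preincubated 5 h at 37 C/5% CO2, then given 23 nL compound in DMSO. Nonlytic luminescence from viable cells was read at 0, 8, 16, 24, 32 and 40 h.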
# [6] = A CellTox Green Cytotoxicity Assay to monitor cytotoxicity in HEK293 cells - 16 hour (AID 1224888); further: nearly all actives have a fitted effect of over 35% in size
# Procedure, shortened: as §2
# [7] = qHTS RealTime-Glo MT Cell Viability Assay in HepG2 cells - 0 hour (AID 1224889); further: nearly all actives have a fitted effect of over 50% in size
# Procedure, shortened: as §3
# [8] = A CellTox Green Cytotoxicity Assay to monitor cytotoxicity in HepG2 cells - 8 hour (AID 1224890); further: nearly all actives have a fitted effect of over 45% in size
# Procedure, shortened: as §1
# [9] = qHTS assay to identify small molecule antagonists of the estrogen receptor alpha (ER-alpha) signaling pathway using the BG1 cell line in the presence of 0.1 nM 17-beta-estradiol - cell viability counter screen (AID 1259241); further: nearly all actives have a fitted effect of over 40% in size
# Procedure, shortened: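 VM7Luc4E2, 4,000 cells/well, phenol red-free medium + 10% charcoal-stripped FBS; 24 hr plating; cpd + 0.1 nM E2 final, 22 hr 37C/5% CO2; CellTiter-Fluor 30 min, fluorescence.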
# [10] = qHTS assay to identify small molecule antagonists of the androgen receptor (AR) signaling pathway using the MDA cell line in the presence of 0.5 nM R1881 - cell viability counter screen (AID 1259242); further: nearly all actives have a fitted effect of over 45% in size
# Procedure, shortened: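 MDA-kb2 cells (human breast carcinoma, stably carrying MMTV-luciferase reporter) were exposed to compounds with 0.5 nM R1881 (final) for 16 hr at 37C, 0% CO2; viability then read as live-cell protease fluorescence (CellTiter-Fluor, 30 min) in the same wells.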
# [11] = qHTS assay to identify small molecule HDAC inhibitors - cell viability counter screen (AID 1259365)
# Procedure, shortened: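 Luminescence from CellTiter-Glo, developed 30min at room temperature, reports viability of wild-type HCT-116 cells treated 2hr with compounds at 37 C and 5% CO2 after overnight plating.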
# [12] = qHTS assay to identify small molecule agonists of the sonic hedgehog signaling (Shh) pathway - cell viability counter screen (AID 1259366); further: nearly all actives have a fitted effect of over 50% in size
# Procedure, shortened: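 Cytotoxicity counter screen run in the same wells as the Shh reporter assay. NIH/3T3 cells carrying a Gli1 response element–driven luciferase were treated with DMSO-dissolved compounds for 24hr, and live-cell protease activity was measured with CellTiter-Fluor.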
# [13] = qHTS assay to identify small molecule antagonists of the sonic hedgehog signaling (Shh) pathway - cell viability counter screen (AID 1259367); further: nearly all actives have a fitted effect of over 55% in size
# Procedure, shortened: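 NIH/3T3-derived Gli1-Luc reporter cells (2,000 per well) rested 4 hr at 37 C, then received DMSO compounds plus conditioned medium. After 23 hr of treatment, CellTiter-Fluor was added for 1 hr at 37C and fluorescence read.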
# [14] = qHTS assay to identify small molecule agonists of the sonic hedgehog signaling (Shh) pathway (AID 1259368; calls by dose curve; further: series mostly up to about 92 µM; nearly all actives have a fitted effect of over 15% in size)
# Procedure, shortened: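 NIH/3T3-derived 3T3Gli1-Luc cells carrying a stably integrated Gli1 response element–firefly luciferase reporter were plated, left 4 hr at 37 C, then given compounds in DMSO for 24 hr. Luminescence was read 30 min after adding luciferase reagent.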
# [15] = target: Androgen receptor (Homo sapiens) (UniProt P10275); assay: qHTS assay to identify small molecule antagonists of the androgen receptor (AR) signaling pathway using the MDA cell line in the presence of 0.5 nM R1881 (AID 1259243); further: nearly all actives have a fitted effect of over 50% in size
# Chain of Androgen receptor (Homo sapiens) (P10275 whole entry, looked up): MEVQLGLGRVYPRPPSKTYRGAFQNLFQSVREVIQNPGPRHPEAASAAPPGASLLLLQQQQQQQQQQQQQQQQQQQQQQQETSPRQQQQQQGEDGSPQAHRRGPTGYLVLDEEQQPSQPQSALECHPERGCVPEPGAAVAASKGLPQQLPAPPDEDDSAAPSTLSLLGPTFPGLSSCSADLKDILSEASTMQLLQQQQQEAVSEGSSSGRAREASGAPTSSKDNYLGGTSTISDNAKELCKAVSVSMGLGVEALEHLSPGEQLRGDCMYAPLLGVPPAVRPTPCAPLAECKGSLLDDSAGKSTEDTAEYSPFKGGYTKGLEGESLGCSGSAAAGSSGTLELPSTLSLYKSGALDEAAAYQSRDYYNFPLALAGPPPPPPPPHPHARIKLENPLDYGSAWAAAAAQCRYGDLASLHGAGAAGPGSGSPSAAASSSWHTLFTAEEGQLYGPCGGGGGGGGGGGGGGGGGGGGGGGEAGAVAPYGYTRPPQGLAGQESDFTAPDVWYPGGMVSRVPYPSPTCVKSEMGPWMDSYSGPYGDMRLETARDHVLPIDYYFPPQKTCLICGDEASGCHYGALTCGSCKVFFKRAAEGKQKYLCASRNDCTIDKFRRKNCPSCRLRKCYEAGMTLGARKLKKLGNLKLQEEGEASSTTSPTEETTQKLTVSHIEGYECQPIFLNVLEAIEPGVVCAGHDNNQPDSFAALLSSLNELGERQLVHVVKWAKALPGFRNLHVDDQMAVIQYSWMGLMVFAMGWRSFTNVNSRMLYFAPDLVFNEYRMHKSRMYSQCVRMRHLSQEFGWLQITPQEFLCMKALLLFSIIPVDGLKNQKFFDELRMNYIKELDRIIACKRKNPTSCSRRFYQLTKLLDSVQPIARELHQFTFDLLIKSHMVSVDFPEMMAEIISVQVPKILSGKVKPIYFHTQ
# Procedure, shortened: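 MDA-kb2 human breast carcinoma cells carrying an MMTV-luciferase reporter (AR- and GR-responsive) were plated, rested 5 hr at 37C, dosed with compounds, then stimulated with 0.5 nM R1881 (final) for 16 hr; luminescence was read after ONE-Glo.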
# [16] = target: Estrogen receptor (Homo sapiens) (UniProt P03372); assay: qHTS assay to identify small molecule antagonists of the estrogen receptor alpha (ER-alpha) signaling pathway using the BG1 cell line in the presence of 0.1 nM 17-beta-estradiol (AID 1259244); further: nearly all actives have a fitted effect of over 50% in size; further: potency means the concentration at half of the fitted maximal effect
# Chain of Estrogen receptor (Homo sapiens) (P03372 whole entry, looked up): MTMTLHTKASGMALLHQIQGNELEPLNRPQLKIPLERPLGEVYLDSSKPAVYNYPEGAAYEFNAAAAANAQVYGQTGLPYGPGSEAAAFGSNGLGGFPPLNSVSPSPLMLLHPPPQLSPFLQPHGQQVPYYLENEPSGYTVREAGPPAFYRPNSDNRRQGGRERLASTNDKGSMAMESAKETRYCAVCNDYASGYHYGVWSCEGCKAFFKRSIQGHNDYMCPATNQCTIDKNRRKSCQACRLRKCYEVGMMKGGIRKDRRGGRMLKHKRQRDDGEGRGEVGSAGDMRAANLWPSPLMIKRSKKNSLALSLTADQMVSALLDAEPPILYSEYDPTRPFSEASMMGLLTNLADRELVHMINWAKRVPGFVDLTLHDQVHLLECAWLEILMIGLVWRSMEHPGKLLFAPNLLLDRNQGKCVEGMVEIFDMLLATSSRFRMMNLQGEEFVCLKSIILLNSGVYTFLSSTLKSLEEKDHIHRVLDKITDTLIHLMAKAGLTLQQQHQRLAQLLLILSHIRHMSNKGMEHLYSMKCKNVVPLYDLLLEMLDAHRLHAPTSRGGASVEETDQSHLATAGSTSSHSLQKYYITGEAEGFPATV
# Procedure, shortened: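 VM7Luc4E2 cells (endogenous full-length ER-alpha, stable 4xERE-luciferase) were grown 5 days in phenol red-free medium with charcoal-stripped FBS, then exposed 22 h at 37C to compounds plus 0.1 nM (final) 17beta-estradiol; ONE-Glo luminescence read-out.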
# [17] = qHTS assay to identify small molecule HDAC inhibitors (AID 1259364); further: nearly all actives have a fitted effect of over 45% in size; further: potency means the concentration at half of the fitted maximal effect
# Procedure, shortened: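 Wild-type HCT-116 cells were plated overnight, exposed to compounds for 2 h at 37 °C, then given HDAC-Glo class I/II luminogenic reagent for 30 min at room temperature before luminescence was read.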
# [18] = A CellTox Green Cytotoxicity Assay to monitor cytotoxicity in HepG2 cells - 32 hour (AID 1224883); further: nearly all actives have a fitted effect of over 50% in size
# Procedure, shortened: as §1
# [19] = qHTS assay to identify small molecule phospholipidosis (PLD) inducers (AID 1259344; active means well fitted curve in the direction sought with a large enough effect; an effect the other way counts as inactive or inconclusive)
# Procedure, shortened: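 HepG2 cells on collagen I, attached 4 h at 37 C, were co-treated with compound and LipidTOX Red dye for 24 h at 37 C, then fixed with paraformaldehyde plus Hoechst 33342 and imaged by high-content microscopy for phospholipid accumulation.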
SMILES,Potency [1],Potency [2],outcome [3],outcome [4],outcome [5],Potency [6],outcome [7],Potency [8],outcome [9],outcome [10],outcome [11],Potency [12],Potency [13],outcome [14],Potency [15],Potency [16],Potency [17],Potency [18],Potency [19]
OCCCCO,inactive,inactive,inactive,inactive,inactive,inactive,inactive,inactive,inactive,inactive,inactive,inactive,inactive,inactive,,,,,
CNC(=O)O/N=C(\SC)C(=O)N(C)C,inactive,inactive,inactive,inactive,inactive,inactive,inactive,inactive,inactive,inactive,inactive,inactive,inactive,inactive,inactive,inactive,inactive,,
Nc1cc(Cl)cc(Cl)c1,inactive,inactive,inactive,inactive,inactive,inactive,inactive,inactive,inactive,inactive,inactive,inactive,inactive,inactive,,,inactive,,
Sc1ccccc1,inactive,inactive,inactive,inactive,inactive,inactive,inactive,inactive,inactive,inactive,inactive,inactive,inactive,inactive,,inactive,,,
CN(C)CCC#N,inactive,inactive,inactive,inactive,inactive,inactive,inactive,inactive,inactive,inactive,inactive,inactive,inactive,inactive,,inactive,,,
CNC(=O)O/N=C/C(C)(C)S(C)(=O)=O,inactive,inactive,inactive,inactive,inactive,inactive,inactive,inactive,inactive,inactive,inactive,inactive,inactive,inactive,inactive,inactive,inactive,,
COC(=O)Nc1cccc(OC(=O)Nc2cccc(C)c2)c1,inactive,inactive,inactive,inactive,inactive,inactive,inactive,inactive,inactive,inactive,inactive,inactive,inactive,inactive,,,27.3 µM (active) and 30.6 µM (active),,
CNC(=O)O/N=C/C(C)(C)SC,inactive,inactive,inactive,inactive,inactive,inactive,inactive,inactive,inactive,inactive,inactive,inactive,inactive,inactive,,inactive,inactive,inactive,
CC(=O)/C=C/c1ccccc1,inactive,inactive,inactive,inactive,inactive,inactive,inactive,inactive,inactive,inactive,inactive,inactive,inactive,inactive,,,,,
CCCOC(=O)c1ccccc1C(=O)OCCC,inactive,inactive,inactive,inactive,inactive,inactive,inactive,inactive,inactive,inactive,inactive,inactive,inactive,inactive,,inactive,,inactive,
COc1nc(NC(C)C)nc(NC(C)C)n1,inactive,inactive,inactive,inactive,inactive,inactive,inactive,inactive,inactive,inactive,inactive,inactive,inactive,inactive,,inactive,inactive,inactive,
OCC(O)CCl (stereo not drawn),inactive,inactive,inactive,inactive,inactive,inactive,inactive,inactive,inactive,inactive,inactive,inactive,inactive,inactive,,inactive,,,
Clc1cnc(Oc2ccc(Oc3ncc(Cl)cc3Cl)cc2)c(Cl)c1,inactive,inactive and 34.7 µM (active),inactive,inactive,inactive,,inactive,inactive,inactive,inactive,inactive,inactive,inactive,inactive,,,,inactive,
ClC(Cl)c1ccccc1,inactive,inactive,inactive,inactive,inactive,inactive,inactive,inactive,inactive,inactive,inactive,inactive,inactive,inactive,,inactive,,,
C/C=C/c1ccc2c(c1)OCO2,inactive,inactive,inactive,inactive,inactive,inactive,inactive,inactive,inactive,inactive,inactive,inactive,inactive,inactive,,,,inactive,
CC(=O)C1CCOC1=O (stereo not drawn),inactive,inactive,inactive,inactive,inactive,inactive,inactive,inactive,inactive,inactive,inactive,inactive,inactive,inactive,,,inactive,inactive,
O=S(=O)(O)OOS(=O)(=O)O,inactive,inactive,inactive,inactive,inactive,inactive,inactive,inactive,inactive,inactive,inactive,inactive,inactive,inactive,,,,inactive,
ClCCOCCCl,inactive,inactive,inactive,inactive,inactive,inactive,inactive,inactive,inactive,inactive,inactive,inactive,inactive,inactive,,,inactive,inactive,
CN(C)NC(=O)CCC(=O)O,inactive,inactive,inactive,inactive,inactive,inactive,inactive,inactive,inactive,inactive,inactive,inactive,inactive,inactive,,,,,
CN1C(=O)CCS(=O)(=O)C1c1ccc(Cl)cc1 (stereo not drawn),inactive,inactive,inactive,inactive,inactive,inactive,inactive,inactive,inactive,inactive,inactive,inactive,inactive,inactive,,,,inactive,inactive
CCOP(=S)(OCC)Oc1ccc([N+](=O)[O-])cc1,inactive,inactive,inactive,inactive,inactive,inactive,inactive,inactive,inactive,inactive,inactive,inactive,inactive,inactive,,,,,
C=C(C)C(=O)OCC(CC)CCCC (stereo not drawn),inactive,inactive,inactive,inactive,inactive,inactive,inactive,inactive,inactive,inactive,inactive,inactive,inactive,inactive,,22.1 µM (active) and inactive,inactive,,
FC(F)(F)c1ccc(Cl)cc1,inactive,inactive,inactive,inactive,inactive,inactive,inactive,inactive,inactive,inactive,inactive,inactive,inactive,inactive,,inactive,inactive,,
O=P1(NCCCl)OCCCN1CCCl (stereo not drawn),inactive,inactive,inactive,inactive,inactive,inactive,inactive,inactive,inactive,inactive,inactive,inactive,inactive,inactive,,,inactive,inactive,inactive
CC(C)CCCCCCOC(=O)c1ccccc1C(=O)OCCCCCCC(C)C,inactive,inactive,inactive,inactive,inactive,inactive,inactive,inactive,inactive,inactive,inactive,inactive,inactive,inactive,inactive,inactive,inactive,,
